{
  "source": "PubChem BioAssay AID623868",
  "about": "(Vanderbilt High Throughput Screening Facility, 2012)",
  "note": "The campaign covered roughly 2,100 compounds. About 760 (36%) were called active. These entries were drawn from the full list. A number with no mark means an inactive call.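 Rule for the calls: active = thallium-flux fluorescence traces judged by eye to show enhanced or reduced glutamate response, manual score 1 or -1, so both directions (some results past the limit were not filed as active); inactive = the rest, including fluorescent or raised-baseline compounds.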",
  "data": [
    {"test": "thallium influx changes without GIRK channels – cell-based, HEK-293 rmGlu8, no GIRK, thallium flux, counter-screen for GIRK activator project, confirmation (AID 623868);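 note: extra codes mark interference with 3 for fluorescent and 4 for baseline rise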", "details": "thallium flux fluorescence, at 10 µM, actives lie on both sides, codes: 1 enhancer, -1 blocker, 0 none, thallium stimulus containing EC20 glutamate", "values": [
      {"molecule": "Cc1ccc(C(=O)Nc2nc(-c3ccccc3)c(-c3ccccc3)o2)cc1", "manual score": "1 (active)"},
      {"molecule": "O=S(=O)(Nc1cc(Sc2cccc3cccnc23)c(O)c2ccccc12)c1ccc(F)cc1", "manual score": 0},
      {"molecule": "CCOC(=O)C1=C(C)NC2=C(C(=O)CC(c3ccc(OC)c(OC)c3)C2)C1c1ccc(C)o1", "note": "(stereo unspecified)", "manual score": 0},
      {"molecule": "CC1CCCC(NC(=S)NC(=O)c2cncc(Br)c2)C1C", "note": "(stereo unspecified)", "manual score": "1 (active)"},
      {"molecule": "COc1ccc(NC(=O)Nc2cc(C)ccc2OC)cc1", "manual score": 0},
      {"molecule": "CCOC(=O)Cc1csc(NC(=S)NC(=O)c2ccccc2Br)n1", "manual score": "1 (active)"},
      {"molecule": "O=C(NC(=S)N(Cc1ccccc1)Cc1ccccc1)c1ccccc1F", "manual score": "1 (active)"},
      {"molecule": "Cc1cc(C)c2c(c1)/C(=N/NC(=S)Nc1ccc(F)cc1)CCC2", "manual score": 0},
      {"molecule": "Cc1ccccc1NC(=S)c1nc2ccccc2[nH]1", "manual score": "1 (active)"},
      {"molecule": "O=C(COc1ccc(Cl)cc1Cl)Nc1noc2ccccc12", "manual score": 0},
      {"molecule": "Fc1ccc(NC(=S)NCc2ccccc2Cl)cc1", "manual score": 0},
      {"molecule": "CCc1cc2c(=O)n(CC)c(SC(C)C(=O)Nc3c(C)n(C)n(-c4ccccc4)c3=O)nc2s1", "note": "(stereo unspecified)", "manual score": "-1 (active)"},
      {"molecule": "Cc1ccccc1C(=O)NNC(=S)NC(=O)c1ccccc1", "manual score": "1 (active)"},
      {"molecule": "S=C(NN=C1CCCCCC1)Nc1ccc(Cl)cc1", "manual score": "1 (active)"},
      {"molecule": "CSc1nc(N2CCOCC2)c2c(c1C#N)CC(C)(C)OC2", "manual score": 0},
      {"molecule": "CCCCn1nc(C(=O)N2CCc3ccccc32)c2ccccc2c1=O", "manual score": 0},
      {"molecule": "COc1ccc(OC)c(Nc2ncnc3c2cnn3-c2cccc(C)c2)c1", "manual score": 0},
      {"molecule": "COC(=O)C(CC(C)C)NC(=O)c1ccc([N+](=O)[O-])c(C)c1", "note": "(stereo unspecified)", "manual score": 0},
      {"molecule": "O=C(CSc1nc2ccccc2n1CCc1ccccc1)N1CCOCC1", "manual score": 0},
      {"molecule": "CS(=O)(=O)N(CCc1ccccc1)CC(=O)NCc1ccc2c(c1)OCO2", "manual score": 0},
      {"molecule": "CCc1cccc(NC(=O)NC2CCCCC2)c1", "manual score": -0.5},
      {"molecule": "COc1ccc(/C=N/n2c(-c3cccs3)n[nH]c2=S)cc1", "manual score": "1 (active)"},
      {"molecule": "Cc1ccccc1NC(=O)C(=O)NC(C)CCc1ccccc1", "note": "(stereo unspecified)", "manual score": 0},
      {"molecule": "O=C(Nc1nnc(-c2ccc(Cl)cc2)o1)c1ccc(N2C(=O)CCC2=O)cc1", "manual score": "1 (active)"},
      {"molecule": "CCOC(=O)Cc1csc(NC(=S)NC(=O)c2ccccc2)n1", "manual score": "1 (active)"},
      {"molecule": "C=CCNC(=O)NC(=S)c1ccccc1", "manual score": "1 (active)"},
      {"molecule": "C/C(=N\\NC(=O)c1ccccc1)c1nc2ccccc2n1C", "manual score": 0},
      {"molecule": "CCOC(=O)C1=C(C)Nc2nnnn2C1c1ccccc1Cl", "note": "(stereo unspecified)", "manual score": "-1 (active)"},
      {"molecule": "CN(C)S(=O)(=O)c1cccc(NC(=S)Nc2cc(Cl)cc(Cl)c2)c1", "manual score": 0},
      {"molecule": "O=c1[nH]c2ccccc2n1CCC1CCCCC1", "manual score": 0},
      {"molecule": "O=C(OCCN1C(=O)c2cccc3c(N4CCOCC4)ccc(c23)C1=O)c1cccc(Cl)c1", "manual score": 3},
      {"molecule": "O=C1c2ccccc2C(Nc2ccc3c(c2)OCCO3)N1Cc1ccccc1", "note": "(stereo unspecified)", "manual score": 0},
      {"molecule": "Clc1ccccc1-c1nnc2sc(-c3ccc4c(c3)OCO4)nn12", "manual score": 0},
      {"molecule": "COCCCNc1c2c3c(cccc3[nH]c1=O)C(=O)c1ccccc1-2", "manual score": 3},
      {"molecule": "CCN(c1ccc2c(c1)OCO2)S(=O)(=O)c1cc(Br)cc2c1N(C(=O)C1CC1)CC2", "manual score": 0},
      {"molecule": "CCn1c(=S)[nH]c2nc3c(cc2c1=O)CCCC3", "manual score": "1 (active)"},
      {"molecule": "Cc1cc(C)c2nc(SCC(=O)NCCC3=CCCCC3)cc(C)c2c1", "manual score": "1 (active)"},
      {"molecule": "Cc1ccc(NC(=O)COn2nnc3ccc(S(=O)(=O)N(C)C)cc32)cc1F", "manual score": 0},
      {"molecule": "O=C1CC(c2ccncc2)c2cc3c(cc2N1)OCCO3", "note": "(stereo unspecified)", "manual score": 0},
      {"molecule": "O=C(NC(=S)N1CCN(Cc2ccccc2)CC1)c1ccccc1", "manual score": "1 (active)"},
      {"molecule": "O=C(NC(=S)Nc1ccc2oc(-c3cccnc3)nc2c1)c1cccc(Cl)c1", "manual score": 0},
      {"molecule": "CCCn1c(=N)n(CCOc2ccc(OC)cc2)c2ccccc21", "manual score": 0},
      {"molecule": "COC(=O)Nc1nnc(Cc2ccc(Cl)cc2)s1", "manual score": 0},
      {"molecule": "Cc1cc(C)c2oc(-c3ccc(C)c(NC(=S)NC(=O)c4cccs4)c3)nc2c1", "manual score": "1 (active)"},
      {"molecule": "O=c1c(O)c(-c2cccs2)oc2ccccc12", "manual score": 3},
      {"molecule": "CCCCn1c(=N)n(CC(O)COc2cccc(C)c2)c2ccccc21", "note": "(stereo unspecified)", "manual score": 0},
      {"molecule": "S=c1[nH]nc(-c2ccco2)n1/N=C/c1ccc(Cl)cc1Cl", "manual score": "1 (active)"},
      {"molecule": "CCN(CC)CC(O)COc1ccccc1C(=O)CCc1ccccc1", "note": "(stereo unspecified)", "manual score": 0},
      {"molecule": "S=C1Nc2ccccc2Sc2ccc(Cl)cc21", "manual score": 0},
      {"molecule": "CCNC(=S)N/N=C(\\C)c1ccc(Cl)s1", "manual score": "1 (active)"},
      {"molecule": "Cc1ccc(-c2cc(-c3ccccc3)[nH]c(=S)c2C#N)cc1", "manual score": "1 (active)"},
      {"molecule": "CC/C(=N\\NC(=S)Nc1ccc(OC)cc1)c1ccc(OC(F)F)cc1", "manual score": "1 (active)"},
      {"molecule": "CCCOc1cccc(C(=O)NC(=S)Nc2cccc(C(F)(F)F)c2)c1", "manual score": "1 (active)"},
      {"molecule": "COC(=O)c1sc(N2C(=O)C(O)=C(C(=O)c3ccc(C)o3)C2c2ccc(F)cc2)nc1C", "note": "(stereo unspecified)", "manual score": "-1 (active)"},
      {"molecule": "COc1ccc(NC(=S)NC(NC(=O)/C=C/c2ccccc2)C(Cl)(Cl)Cl)cc1", "note": "(stereo unspecified)", "manual score": 0},
      {"molecule": "CC1(C)Cc2nc(NCCN3CCOCC3)c(C#N)cc2CO1", "manual score": 0},
      {"molecule": "CN(CC(=O)Nn1cnnc1)S(=O)(=O)c1ccc(Br)cc1", "manual score": 0},
      {"molecule": "CCc1cc(C(=O)NNC(=S)Nc2cccc(C)c2)cs1", "manual score": "1 (active)"},
      {"molecule": "CC(CCc1ccccc1)NC(=O)N1CCOCC1", "note": "(stereo unspecified)", "manual score": 0},
      {"molecule": "COc1cccc(NC(=O)CSc2nnc(-c3ccoc3C)n2-c2ccccc2)c1", "manual score": 0},
      {"molecule": "S=C(Nc1ccc(Cl)cc1Cl)Nc1ccccc1Oc1ccccc1", "manual score": "1 (active)"},
      {"molecule": "CC(C)CC(=O)NC(=S)N(Cc1ccccc1)Cc1ccccc1", "manual score": "1 (active)"},
      {"molecule": "c1ccc2c(c1)oc1c(N3CCN(Cc4ccc5c(c4)OCO5)CC3)ncnc12", "manual score": 0},
      {"molecule": "Cc1ccccc1Cn1c(=N)n(CC(=O)c2ccco2)c2ccccc21", "manual score": 0},
      {"molecule": "CCn1c(=S)[nH]c2cc(C(=O)OC)ccc2c1=O", "manual score": "1 (active)"},
      {"molecule": "COc1ccc(Nc2nc(-c3cccc([N+](=O)[O-])c3)nc3ccccc23)cc1", "manual score": 0},
      {"molecule": "CN(C)CCCN1C(=O)c2oc3ccccc3c(=O)c2C1c1cccs1", "note": "(stereo unspecified)", "manual score": "1 (active)"},
      {"molecule": "CCOc1ccccc1NC(=O)Nc1cccc(C(C)=O)c1", "manual score": 0},
      {"molecule": "COCc1nnc(NC(=O)C(C)C)s1", "manual score": 0},
      {"molecule": "CCN(CC)S(=O)(=O)c1cccc(S(=O)(=O)c2cccc(S(=O)(=O)N(CC)CC)c2)c1", "manual score": 0},
      {"molecule": "CCCc1cc(-c2n[nH]c(=S)n2C(C)c2ccccc2)cs1", "note": "(stereo unspecified)", "manual score": 0}
    ]}
  ]
}
